Measurements from ChEMBL document CHEMBL3988442, “University of Dundee, Small-Polar-MMV Screening Library” (2021).
For some of these results: Entries with a potency or affinity are not part of this list.

Tests used:
Design in all cases: scale not given: direction of the effect not stated beside the values
[1] = molecular target: Protein translocase subunit SecA (Escherichia coli (strain K12)) (UniProt P10408); experiment: Assay to Identify E. coli SecA ATPase Inhibitors; type: functional; settings: 30 µM
[2] = molecular target: T1, Ubiquitin-activating enzyme e1, putative (Leishmania donovani (strain BPK282A1)) (UniProt E9BSI1); experiment: Leishmania donovani Ubiquitin Activating Enzyme (LdE1); type: functional; settings: 30 µM
T1 sequence (whole entry): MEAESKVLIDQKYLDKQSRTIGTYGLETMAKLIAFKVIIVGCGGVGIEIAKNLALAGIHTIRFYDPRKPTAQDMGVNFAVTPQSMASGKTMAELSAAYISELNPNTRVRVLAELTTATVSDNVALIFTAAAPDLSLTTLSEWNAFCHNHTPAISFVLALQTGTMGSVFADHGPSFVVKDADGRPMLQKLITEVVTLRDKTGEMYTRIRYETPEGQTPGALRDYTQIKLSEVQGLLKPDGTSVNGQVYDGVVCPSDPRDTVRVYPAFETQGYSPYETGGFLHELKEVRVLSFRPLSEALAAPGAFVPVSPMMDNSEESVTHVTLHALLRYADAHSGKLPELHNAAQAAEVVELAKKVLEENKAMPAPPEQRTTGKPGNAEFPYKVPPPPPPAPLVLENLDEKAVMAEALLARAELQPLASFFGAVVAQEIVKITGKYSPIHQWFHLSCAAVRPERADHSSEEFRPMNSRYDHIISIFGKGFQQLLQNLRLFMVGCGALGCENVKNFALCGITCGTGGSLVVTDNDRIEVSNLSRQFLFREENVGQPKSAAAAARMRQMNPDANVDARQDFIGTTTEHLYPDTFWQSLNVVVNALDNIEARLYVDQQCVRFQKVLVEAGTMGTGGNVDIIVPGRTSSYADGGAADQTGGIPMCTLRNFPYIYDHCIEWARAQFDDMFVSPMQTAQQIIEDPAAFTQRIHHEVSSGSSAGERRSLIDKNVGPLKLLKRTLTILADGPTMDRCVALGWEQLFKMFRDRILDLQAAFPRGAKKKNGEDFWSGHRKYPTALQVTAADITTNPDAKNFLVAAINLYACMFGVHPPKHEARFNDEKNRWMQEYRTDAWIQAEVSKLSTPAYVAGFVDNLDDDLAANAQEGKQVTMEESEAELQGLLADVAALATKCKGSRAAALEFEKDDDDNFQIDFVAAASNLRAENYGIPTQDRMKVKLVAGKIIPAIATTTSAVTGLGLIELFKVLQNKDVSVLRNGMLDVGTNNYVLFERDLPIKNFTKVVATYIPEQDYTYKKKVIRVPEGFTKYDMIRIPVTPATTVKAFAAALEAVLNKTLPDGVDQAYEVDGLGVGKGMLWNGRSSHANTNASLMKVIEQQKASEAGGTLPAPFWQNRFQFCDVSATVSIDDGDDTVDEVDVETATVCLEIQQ

[3] = molecular target: AMP-activated protein kinase, AMPK (Homo sapiens) (UniProt P54646+O43741+P54619+Q9UGJ0+Q9Y478+Q13131+Q9UGI9); experiment: AMP-dependent Kinase enzyme assay. An in vitro enzyme assay that detects ADP turnover that is directly proportional to AMPK activity. This uses naive AMPK that is activated during the assay with MK-8722; type: functional; settings: 30 µM
[4] = molecular target: Sialic acid-binding Ig-like lectin 9 (Homo sapiens) (UniProt Q9Y336); experiment: Hs-Siglec9 ALPHAscreen SOP 20170721; settings: 10 µM
Trypanosoma cruzi = experiment: Trypanosoma cruzi phosphomannomutase and mannose-1-phosphate guanylyltransferase assay; type: functional; settings: 10 µM
[5] = molecular target: T2, Arginase-2, mitochondrial (Homo sapiens) (UniProt P78540); experiment: in vitro enzyme assay to detect the production of urea directly proportional to the activity of Arginase II; type: functional; settings: 33.3 µM; further: in the data most compounds retested in dose-response had high values
T2 sequence (whole entry): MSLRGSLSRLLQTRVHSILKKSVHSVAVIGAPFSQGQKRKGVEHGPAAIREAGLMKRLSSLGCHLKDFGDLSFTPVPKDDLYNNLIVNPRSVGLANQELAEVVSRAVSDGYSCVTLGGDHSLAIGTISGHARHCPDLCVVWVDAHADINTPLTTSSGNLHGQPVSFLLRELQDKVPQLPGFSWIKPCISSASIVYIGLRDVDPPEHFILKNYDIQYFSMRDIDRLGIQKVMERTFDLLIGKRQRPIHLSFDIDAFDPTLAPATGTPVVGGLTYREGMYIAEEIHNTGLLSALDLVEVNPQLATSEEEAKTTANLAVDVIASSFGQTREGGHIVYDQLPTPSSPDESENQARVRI

[6] = molecular target: T3, Proteasome subunit beta (Trypanosoma cruzi) (UniProt O96673); experiment: Trypanosoma cruzi proteasome chymotrypsin-like activity (TcProtChymo) assay.; further: in the data most compounds retested in dose-response had high values; type: functional; settings: 9.37 µM
T3 sequence (whole entry): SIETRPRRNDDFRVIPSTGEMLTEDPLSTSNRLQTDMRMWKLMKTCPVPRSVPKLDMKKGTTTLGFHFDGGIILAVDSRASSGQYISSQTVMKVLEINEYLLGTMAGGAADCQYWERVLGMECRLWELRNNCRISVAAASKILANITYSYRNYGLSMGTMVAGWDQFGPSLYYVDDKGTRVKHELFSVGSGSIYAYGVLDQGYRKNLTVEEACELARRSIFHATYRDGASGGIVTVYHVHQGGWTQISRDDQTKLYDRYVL

Homo sapiens = species: Homo sapiens; experiment: To identify inhibition of the IFN signalling (Jak-Stat) pathway via expression of an eGFP reporter gene under the control of an IFN-stimulated response element (ISRE) containing MxA promoter.; type: functional; settings: 30 µM
[7] = molecular target: T4, Tyrosyl-tRNA synthetase, putative (Trypanosoma cruzi (strain CL Brener)) (UniProt Q4DSP6); experiment: Trypanosoma cruzi tyrosyl tRNA synthetase (TcYRS) _High Tyrosine SOP; type: functional; settings: 30 µM; further: in the data most compounds retested in dose-response had high values
T4 sequence (whole entry): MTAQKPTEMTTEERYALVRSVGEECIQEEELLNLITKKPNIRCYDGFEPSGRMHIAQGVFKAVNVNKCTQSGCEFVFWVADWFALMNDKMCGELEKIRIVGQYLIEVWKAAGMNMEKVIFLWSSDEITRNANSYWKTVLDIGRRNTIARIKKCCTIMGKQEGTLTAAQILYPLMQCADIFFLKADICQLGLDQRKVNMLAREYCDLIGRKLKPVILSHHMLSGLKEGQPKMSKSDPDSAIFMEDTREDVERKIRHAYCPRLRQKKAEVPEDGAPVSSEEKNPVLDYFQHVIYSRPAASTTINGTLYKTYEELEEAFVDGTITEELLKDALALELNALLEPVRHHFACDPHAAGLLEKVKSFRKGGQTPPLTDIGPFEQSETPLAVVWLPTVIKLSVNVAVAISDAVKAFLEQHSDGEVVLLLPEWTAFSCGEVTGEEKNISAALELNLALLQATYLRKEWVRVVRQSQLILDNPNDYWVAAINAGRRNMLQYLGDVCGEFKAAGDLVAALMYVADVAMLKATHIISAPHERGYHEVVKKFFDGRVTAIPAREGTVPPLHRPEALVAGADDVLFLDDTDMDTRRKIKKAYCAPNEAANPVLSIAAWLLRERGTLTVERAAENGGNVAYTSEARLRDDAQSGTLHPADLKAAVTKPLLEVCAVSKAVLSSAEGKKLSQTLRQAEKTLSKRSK

[8] = molecular target: T4, Tyrosyl-tRNA synthetase, putative (Trypanosoma cruzi (strain CL Brener)); experiment: Trypanosoma cruzi tyrosyl tRNA synthetase (TcYRS) SOP; type: functional; settings: 30 µM
[9] = molecular target: Chromo domain-containing protein 1 (Saccharomyces cerevisiae (strain ATCC 204508 / S288c) (Baker's yeast)) (UniProt P32657); experiment: ScCHD-1 Enzyme Inhibition Assay; type: functional; settings: 30 µM; further: in the data most compounds retested in dose-response had high values
Chromo domain-containing protein 1 (Saccharomyces cerevisiae (strain ATCC 204508 / S288c) (Baker's yeast)), sequence (P32657 whole entry, the tested form may be a part): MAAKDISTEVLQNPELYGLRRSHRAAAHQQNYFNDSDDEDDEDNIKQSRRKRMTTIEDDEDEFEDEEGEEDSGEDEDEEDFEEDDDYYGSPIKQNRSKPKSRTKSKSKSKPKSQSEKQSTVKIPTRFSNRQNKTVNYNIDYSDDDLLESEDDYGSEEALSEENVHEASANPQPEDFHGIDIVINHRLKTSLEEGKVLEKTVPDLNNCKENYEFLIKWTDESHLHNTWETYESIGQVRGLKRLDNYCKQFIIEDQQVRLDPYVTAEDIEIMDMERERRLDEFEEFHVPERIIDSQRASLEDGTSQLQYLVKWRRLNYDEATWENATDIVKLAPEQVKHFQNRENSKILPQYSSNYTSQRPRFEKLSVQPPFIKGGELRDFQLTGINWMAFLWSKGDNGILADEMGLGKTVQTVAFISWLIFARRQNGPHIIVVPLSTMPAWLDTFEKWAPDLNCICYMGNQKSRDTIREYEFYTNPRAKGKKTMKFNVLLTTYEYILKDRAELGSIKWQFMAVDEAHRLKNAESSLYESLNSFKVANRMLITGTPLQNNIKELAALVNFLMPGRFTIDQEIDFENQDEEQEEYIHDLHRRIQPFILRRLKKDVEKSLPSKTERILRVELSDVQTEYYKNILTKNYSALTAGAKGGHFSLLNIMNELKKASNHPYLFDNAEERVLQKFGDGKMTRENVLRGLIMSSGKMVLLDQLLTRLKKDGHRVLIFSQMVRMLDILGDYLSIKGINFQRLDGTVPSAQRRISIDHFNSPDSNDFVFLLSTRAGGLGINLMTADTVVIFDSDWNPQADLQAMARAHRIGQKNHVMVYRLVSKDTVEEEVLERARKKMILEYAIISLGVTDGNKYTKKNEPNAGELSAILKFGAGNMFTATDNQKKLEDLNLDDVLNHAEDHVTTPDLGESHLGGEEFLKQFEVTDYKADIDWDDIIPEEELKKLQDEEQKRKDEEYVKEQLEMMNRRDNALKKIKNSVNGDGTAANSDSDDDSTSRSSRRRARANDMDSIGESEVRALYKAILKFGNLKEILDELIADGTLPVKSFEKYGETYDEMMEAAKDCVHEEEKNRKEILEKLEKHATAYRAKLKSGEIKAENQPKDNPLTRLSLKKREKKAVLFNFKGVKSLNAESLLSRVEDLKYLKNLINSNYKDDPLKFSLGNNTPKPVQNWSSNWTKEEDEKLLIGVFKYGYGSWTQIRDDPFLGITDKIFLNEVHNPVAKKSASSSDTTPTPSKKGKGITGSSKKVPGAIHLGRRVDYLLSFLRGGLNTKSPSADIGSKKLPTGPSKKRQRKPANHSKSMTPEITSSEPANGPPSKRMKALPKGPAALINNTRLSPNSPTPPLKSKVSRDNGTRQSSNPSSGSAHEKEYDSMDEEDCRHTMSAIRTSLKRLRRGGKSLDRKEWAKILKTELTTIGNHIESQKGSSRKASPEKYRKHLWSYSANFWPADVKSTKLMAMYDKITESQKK

Sialic acid-binding Ig-like lectin 9 (Homo sapiens), sequence (Q9Y336 whole entry): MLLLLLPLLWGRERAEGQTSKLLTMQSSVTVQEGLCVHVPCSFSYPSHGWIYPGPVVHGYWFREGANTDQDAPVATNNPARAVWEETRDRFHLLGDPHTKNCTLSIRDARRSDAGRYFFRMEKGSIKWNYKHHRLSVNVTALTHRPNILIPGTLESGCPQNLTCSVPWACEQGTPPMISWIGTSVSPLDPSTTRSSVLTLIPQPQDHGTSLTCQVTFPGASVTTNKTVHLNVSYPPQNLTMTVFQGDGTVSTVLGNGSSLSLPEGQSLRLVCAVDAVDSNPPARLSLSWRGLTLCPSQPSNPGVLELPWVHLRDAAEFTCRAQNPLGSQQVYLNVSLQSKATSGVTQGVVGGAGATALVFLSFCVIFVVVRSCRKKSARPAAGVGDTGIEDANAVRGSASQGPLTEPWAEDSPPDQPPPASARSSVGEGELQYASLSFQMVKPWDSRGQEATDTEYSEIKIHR
Protein translocase subunit SecA (Escherichia coli (strain K12)), sequence (P10408 whole entry): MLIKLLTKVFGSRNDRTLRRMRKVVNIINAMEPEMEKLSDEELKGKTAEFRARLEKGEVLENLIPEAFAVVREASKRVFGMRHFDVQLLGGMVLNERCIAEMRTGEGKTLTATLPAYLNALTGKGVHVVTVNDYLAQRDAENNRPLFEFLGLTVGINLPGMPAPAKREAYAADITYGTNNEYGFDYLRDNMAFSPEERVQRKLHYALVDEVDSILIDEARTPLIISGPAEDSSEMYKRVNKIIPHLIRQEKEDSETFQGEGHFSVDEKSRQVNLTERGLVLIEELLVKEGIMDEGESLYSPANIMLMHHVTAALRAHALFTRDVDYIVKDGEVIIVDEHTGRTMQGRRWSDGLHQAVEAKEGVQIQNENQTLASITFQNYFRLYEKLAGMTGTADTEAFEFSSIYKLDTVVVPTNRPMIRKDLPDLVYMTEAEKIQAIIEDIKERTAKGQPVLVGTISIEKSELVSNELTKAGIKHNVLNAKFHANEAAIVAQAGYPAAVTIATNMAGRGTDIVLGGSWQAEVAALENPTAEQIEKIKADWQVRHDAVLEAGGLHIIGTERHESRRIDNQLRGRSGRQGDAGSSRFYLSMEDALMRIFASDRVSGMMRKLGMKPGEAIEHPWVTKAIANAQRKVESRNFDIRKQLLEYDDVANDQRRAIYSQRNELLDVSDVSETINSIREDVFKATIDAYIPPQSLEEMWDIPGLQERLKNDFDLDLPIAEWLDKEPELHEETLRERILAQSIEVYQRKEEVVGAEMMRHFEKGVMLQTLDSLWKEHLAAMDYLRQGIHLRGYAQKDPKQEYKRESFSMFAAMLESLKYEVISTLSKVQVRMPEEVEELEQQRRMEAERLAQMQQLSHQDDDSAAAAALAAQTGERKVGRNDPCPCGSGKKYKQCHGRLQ

Row | SMILES | Percent Effect [1] | Percent Effect [2] | Percent Effect [3] | Percent Effect [4] | Percent Effect (Trypanosoma cruzi) | Percent Effect [5] | Percent Effect [6] | Percent Effect (Homo sapiens) | Percent Effect [7] | Percent Effect [8] | Percent Effect [9]
1 | O=C(Nc1cc(F)ccc1OCC1CCCO1)N1CCCC1 (stereo not given) | -0.769% | 2.6% | -5.42% | 10.4% | 6.55% | 3.56% | -2.37% | -1.89% | 2.91% | 14.6% | -5.42%
2 | Cc1ccc(-c2cc(CNC(=O)N3CCC(CO)CC3)on2)cc1 | -2.94% | 21.6% | 1.9% | -3.05% | -4.74% | -0.185% | 14.9% | 14% | 6.93% | 13.4% | -4.09%
3 | CCn1cnnc1C1CCN(C(=O)c2cnc(C3CC3)s2)CC1 | -2.76% | 17.7% | -5.9% | 9.8% | 0.85% | -2.28% | 3.52% | -10.4% | 6.4% | 13.9% | -4.8%
4 | CNC(=O)c1ccc(C(=O)N2CCCC(n3cc(C)cn3)C2)cn1 (stereo not given) | -7.4% | 26% | -0.148% | 5.41% | 9.18% | 3.56% | 12% | 26.2% | 9.71% | 26.8% | -11.2%
5 | CCn1cnnc1CNC(=O)NCC(c1cccs1)N1CCCC1 (stereo not given) | -2.72% | 18.2% | 0.236% | 9.73% | 2.43% | -1.42% | 8.11% | 10.8% | 5.83% | 19.5% | -6.68%
6 | CC(C)(C)N1CC(C(=O)N2CCN(CCn3cccc3)CC2)CC1=O (stereo not given) | -6.81% | 10.7% | -6.2% | 27.1% | 4.97% | 22.4% | 12% | 5.12% | 4.92% | 8.64% | -4.28%
7 | Cn1ccnc1CN1CCN(c2ccc(C#N)cc2F)CC1 | -4.37% | 21.6% | -10.5% | 15.7% | 3.44% | 4.25% | 11.1% | 17.8% | 6.93% | 23.2% | -6.24%
8 | CN1CCOC(CN(C(=O)CC2CCCC2)c2nccs2)C1 (stereo not given) | -0.692% | 0% | 6.23% | 8.01% | 0.464% | -4.25% | -2.69% | 7.78% | -3.96% | -6.1% | 2.72%
9 | O=C1CC(c2cccnc2)C2(CCN(S(=O)(=O)C3CC3)CC2)N1 (stereo not given) | -5.32% | 8.11% | 1.06% | -2.02% | 3.42% | -4.78% | 15.3% | -9.26% | 4.32% | 12.8% | 2.44%
10 | CC(C)c1nc2c(n1C)CCN(Cc1nc(-c3ccsc3)no1)C2 | -1.67% | -24.3% | -9.21% | 0.639% | 7.71% | -1.29% | 10.1% | 1.59% | 9.9% | 25.6% | -0.805%
11 | Cc1nc(C)n(CC2CCCN2CCCc2ccccc2)n1 (stereo not given) | -1.6% | -11% | -0.4% | 3.43% | 1.96% | 1.82% | 7.1% | -8.87% | 8.6% | 5% | -1.02%
12 | CC(C(=O)NCCOc1ccc2c(c1)OCO2)n1cncn1 (stereo not given) | -1.18% | 20.2% | -6.18% | -3.69% | -2.17% | 6.08% | 11.6% | -12.4% | 6.4% | 13.9% | -2.77%
13 | COCc1nc(C(=O)N2CCCCC2Cn2cc(C)cn2)cs1 (stereo not given) | -5.14% | -2.6% | 6.14% | -7.79% | -5.19% | -1.47% | 5.42% | 6.8% | -1.91% | -4.71% | -21.5%
14 | CCc1ncc2c(n1)CN(Cc1nc(-c3ccsc3)oc1C)CC2 | -6.04% | -18.4% | -33% | 12.2% | -1.77% | -0.719% | 9.73% | -1.35% | 19.2% | 16.1% | 2.49%
15 | CNC(=O)[C@@]12CCO[C@@H]1CCN(S(=O)(=O)c1cccc(C)c1)C2 | -2.33% | 10.8% | 2.22% | 0.794% | 3.23% | 7.96% | 9.96% | 11.1% | 1.08% | 12.8% | -1.83%
16 | COC(=O)N1CCCC(C(=O)NCc2cc3cccc(OC)c3o2)C1 (stereo not given) | -4.05% | 7.59% | 3.35% | 19.5% | -2.36% | 2.28% | -2.54% | -18.3% | 3.45% | 8.86% | -3.44%
17 | Cc1nc(CCNC(=O)NC2CCN(c3ncccn3)CC2)cs1 | -1.83% | 11% | -4.69% | 4.09% | 1.19% | -1.6% | 16% | 22.2% | 11.5% | 21% | 0.13%
18 | CC(=O)c1cc(CC(=O)NCc2ccc(CN(C)C)cc2)cs1 | -2.94% | 8.11% | -1.37% | 9.94% | 6.37% | 0.476% | -1.21% | 1.37% | 2.65% | 4.88% | -2.09%
19 | CCS(=O)(=O)N1CCC(c2nnc(CN3CCCC3)n2C2CC2)CC1 | -1.74% | 8% | -4.77% | 9.36% | 2.82% | 12.5% | 3.49% | 19.7% | 7.1% | 16.1% | -7.31%
20 | CN(Cc1ccc(Cl)s1)C(=O)NCc1nnc2n1CCC2 | -2.21% | 21.1% | 2.58% | -10.7% | 4.2% | -3.96% | 7.87% | 0.395% | 6.4% | 18.5% | -7.27%
